Only some compounds are listed: those with a hit (about 1.1% of all), similar ones and a draw of the others.
CIT2 TOR yeast: modulators of TOR pathway CIT2-GFP in S. cerevisiae. S. cerevisiae CIT2-GFP strain, flow cytometry, 3 h; 100 means same as DMSO wells. 320,000 compounds, 0.065% hits. GFP response vs DMSO, % at 10 µM;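 active = GFP response relative to DMSO above a set limit, near the screen mean plus 3 SD, cut at about 150% in these data; inconclusive = Fewer than 70 cells measured for a yeast strain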;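 note: ratio of well median GFP fluorescence to mean of DMSO wells on the plate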
AGP1 TOR yeast: modulators of TOR pathway AGP1-GFP in S. cerevisiae; S. cerevisiae AGP1-GFP multiplex flow cytometry, 3 h; GFP as percent of DMSO wells; 320,000 compounds, 0.02% hits; GFP response vs DMSO, % at 10 µM;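 active = GFP response relative to DMSO above a set limit, near screen average plus 3 SD, cut at about 150% in these data; inconclusive = fewer than 70 cells counted for the yeast strain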;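 note: median GFP channel fluorescence of the gated AGP1 strain per well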
VLA-4 inh: inhibition in a human VLA-4 binding assay | VLA-4 expressing cells, ligand binding flow cytometry | 330,000 compounds, 0.2% hits | P13612 | inhibition, % (about 7 µM as worked out from the volumes in the protocol); in the data active = inhibition above about 50%
Target sequence (P13612 whole entry, looked up): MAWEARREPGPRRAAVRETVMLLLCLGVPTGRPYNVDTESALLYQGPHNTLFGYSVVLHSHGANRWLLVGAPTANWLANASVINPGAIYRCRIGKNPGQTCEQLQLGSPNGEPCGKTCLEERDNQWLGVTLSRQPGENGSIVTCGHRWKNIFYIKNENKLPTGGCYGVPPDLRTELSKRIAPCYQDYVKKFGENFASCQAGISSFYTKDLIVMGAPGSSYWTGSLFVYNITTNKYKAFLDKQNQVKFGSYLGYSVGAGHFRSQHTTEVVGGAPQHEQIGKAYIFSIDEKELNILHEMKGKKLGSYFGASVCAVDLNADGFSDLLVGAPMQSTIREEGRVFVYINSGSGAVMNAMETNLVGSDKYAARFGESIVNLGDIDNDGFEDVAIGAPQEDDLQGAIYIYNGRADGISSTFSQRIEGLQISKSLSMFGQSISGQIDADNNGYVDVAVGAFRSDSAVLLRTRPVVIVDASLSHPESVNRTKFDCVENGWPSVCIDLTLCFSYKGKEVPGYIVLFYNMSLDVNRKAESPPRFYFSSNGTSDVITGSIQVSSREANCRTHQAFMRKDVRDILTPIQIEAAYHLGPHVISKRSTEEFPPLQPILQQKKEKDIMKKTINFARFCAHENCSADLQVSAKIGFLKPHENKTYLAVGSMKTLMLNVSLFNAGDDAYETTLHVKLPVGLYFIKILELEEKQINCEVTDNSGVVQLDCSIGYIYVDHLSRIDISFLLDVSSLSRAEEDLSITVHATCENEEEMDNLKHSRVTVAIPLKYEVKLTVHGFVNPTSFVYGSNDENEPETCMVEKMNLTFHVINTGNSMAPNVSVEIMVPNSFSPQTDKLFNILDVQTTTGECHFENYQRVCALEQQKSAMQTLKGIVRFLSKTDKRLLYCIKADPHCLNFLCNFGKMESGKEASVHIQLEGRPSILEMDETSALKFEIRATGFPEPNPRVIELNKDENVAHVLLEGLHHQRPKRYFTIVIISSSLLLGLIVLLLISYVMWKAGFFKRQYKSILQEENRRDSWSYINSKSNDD
MEP2 TOR yeast: yeast TOR pathway MEP2-GFP modulation; S. cerevisiae MEP2-GFP strain, flow cytometry GFP, 3 h; 100% = DMSO control level; GFP response vs DMSO, % at 10 µM; 330,000 compounds, 0.51% hits; AID 2016;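 active = GFP response versus DMSO above a set limit, roughly screen mean plus 3 SD, cut at about 180% in these data; inconclusive = fewer than 70 cells counted for a yeast strain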;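 note: median GFP fluorescence of the barcode-gated MEP2-GFP cells per well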
RPL19A-GFP yeast: yeast TOR pathway RPL19A-GFP modulation | percent response vs DMSO, % at 10 µM | S. cerevisiae RPL19A-GFP strain, flow cytometry, 3 h; hits give low values | 330,000 compounds, 0.3% hits;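 active = percent response vs DMSO below 50%; inconclusive = fewer than 70 events counted for the yeast strain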;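 note: median channel GFP fluorescence of the barcoded RPL19A-GFP strain; lower means less RPL19A-GFP as with rapamycin TOR inhibition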
LAP4-GFP MLPCN: yeast TOR pathway LAP4-GFP modulation; S. cerevisiae LAP4-GFP multiplex, flow cytometry GFP, 3 h; median GFP as percent of DMSO wells; GFP response vs DMSO, % at 10 µM; 320,000 compounds, 0.34% hits;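 active = GFP response vs DMSO above a set limit, about the screen mean plus 3 SD, cut at about 150% in these data; inconclusive = under 70 cell events counted for the yeast strain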
Each line names hits and unclear results; the compound was inactive in the other large screens; [ ] = another dose, or the depositor's remark.

Cc1ccc2nc(NC(=S)NC(=O)c3ccco3)sc2c1	CIT2 TOR yeast inconclusive, AGP1 TOR yeast inconclusive, RPL19A-GFP yeast 40[may fluoresce violet]
COc1cccc(CNC(=O)[C@H](CCSC)NC(=O)N2CCn3c2nc2ccccc23)c1	none
Cc1ccc2nc3c(cc(C(=O)NCCN4CCOCC4)c(=N)n3CCCN3CCOCC3)c(=O)n2c1	none
Cc1ccc(C(=O)N/N=C\c2ccc([N+](=O)[O-])s2)cn1	CIT2 TOR yeast inconclusive, MEP2 TOR yeast 311[may fluoresce violet], RPL19A-GFP yeast 49[may fluoresce violet]
Cc1cccc(C(=O)N2CCN(c3ncnc4c3cnn4-c3ccccc3)CC2)c1	none (no result: AGP1 TOR yeast)
Cc1cc(=O)oc2cc(NS(=O)(=O)c3ccccc3)ccc12	CIT2 TOR yeast inconclusive, MEP2 TOR yeast 561[may fluoresce violet]
COc1ccc(Cc2nnc(NC(=O)c3ccccc3F)s2)cc1	AGP1 TOR yeast 155, MEP2 TOR yeast 914, LAP4-GFP MLPCN 294
CC1CCN(c2nc3c(N)ncnc3n2[C@@H]2O[C@H](CO)[C@@H](O)[C@H]2O)CC1	none
CC(=O)Nc1nc(-c2ccc(Cl)cc2)nc(C)c1C(C)=O	none
CN1C(=O)/C(=C/c2cccc(Cl)c2)Sc2ccc(C(=O)N3CCCC3)cc21	none
CC(C)(C)c1ccc(NC(=O)C2=CN3CCS(=O)(=O)N=C3C=C2)cc1	none
CS(=O)(=O)N(CCc1ccccc1)CC(=O)N1CCCC1	CIT2 TOR yeast inconclusive, AGP1 TOR yeast inconclusive, MEP2 TOR yeast inconclusive, RPL19A-GFP yeast 43[may fluoresce violet], LAP4-GFP MLPCN inconclusive
NNC(=O)c1ccc(CSc2nc3ccccc3[nH]2)cc1	CIT2 TOR yeast inconclusive, AGP1 TOR yeast inconclusive, RPL19A-GFP yeast 45[may fluoresce violet]
Cc1c(C(=O)Nc2ccc(S(=O)(=O)N(C)C3CCN(C)CC3)cc2)oc2c(Cl)cccc12	none
O=C(CN(Cc1ccccc1Cl)C(=O)c1csnn1)NCc1ccccc1	CIT2 TOR yeast inconclusive, MEP2 TOR yeast 283[may fluoresce violet]
O=C(c1ccccc1)c1ccc(N2CCN(C(=O)c3cccc(F)c3F)CC2)c(F)c1	none
Cc1cc(C)cc(C(=O)OCC(=O)N2CCCC2)c1	none
O=C(COC(=O)c1ccco1)Nc1ccc2c(c1)OCO2	none
N=c1c(C(=O)NCc2ccc(F)cc2)cc2c(=O)n3ccccc3nc2n1Cc1ccco1	none
CCN(CC)CCN(Cc1cc2ccc(C)c(C)c2[nH]c1=O)C(=S)NCc1ccco1	none
CC1CN(c2nc(-c3ccc(Br)cc3)nnc2-c2ccccc2)CC(C)N1 (centres undefined)	CIT2 TOR yeast inconclusive, MEP2 TOR yeast 495.8[may fluoresce violet], RPL19A-GFP yeast 29.0[may fluoresce violet] (no result: AGP1 TOR yeast)
Cc1cc(C)nc(/N=c2/ssnc2Cl)c1	LAP4-GFP MLPCN 188
COC(=O)C(Cc1ccc(O)cc1)NC(=O)c1ccc2c(c1)OCCO2 (centres undefined)	CIT2 TOR yeast inconclusive, AGP1 TOR yeast inconclusive, MEP2 TOR yeast 237[may fluoresce violet], RPL19A-GFP yeast 39[may fluoresce violet]
COc1cccc(NC(=O)c2ccc3c(c2)CCCC3)c1	LAP4-GFP MLPCN 174
Cc1nc(-c2ccc3c(c2)OCCO3)cs1	none
O=C(NCc1ccccn1)c1cc(-c2ccc(Cl)cc2)oc1C(F)(F)F	LAP4-GFP MLPCN 155
O=C(CCNC(=O)c1ccccc1Cl)Nc1ccc(S(=O)(=O)Nc2nccs2)cc1	none
C=CCNC(=O)c1ccccc1NC(=O)Nc1ccccc1	none
COCCN1C(=O)N(c2ccc(OC)cc2)C(=O)C1CC(=O)Nc1cccc(F)c1 (centres undefined)	none
Nc1ccc(-c2c3ccc(=O)cc-3oc3cc(O)ccc23)cc1C(=O)O	LAP4-GFP MLPCN 157.4
CCCn1c(=N)c(C(=O)NC2CCCC2)cc2c(=O)n3cccc(C)c3nc21	MEP2 TOR yeast 345, RPL19A-GFP yeast 43
O=[N+]([O-])c1ccc(-c2ccc(/C=N/Nc3nc(N4CCCC4)nc(N4CCCC4)n3)o2)cc1	none
CCCCN(C(=O)CCC(=O)Nc1cc(C)on1)C(C(=O)NC1CCCC1)c1ccc(OCC)cc1 (centres undefined)	none
Cc1c(Nc2c3ccccc3nc3ccccc23)c(=O)n(-c2ccccc2)n1C	none
O=S(=O)(NCCc1ccccn1)c1ccc(OC(F)(F)F)cc1	CIT2 TOR yeast 170.9[may fluoresce green]
O=C(CSc1ccccc1)N1CCc2ccccc21	none
O=C(O)CSCC(=O)N1N=C2/C(=C/c3ccccc3)CCCC2C1c1ccccc1 (centres undefined)	CIT2 TOR yeast inconclusive, AGP1 TOR yeast inconclusive, MEP2 TOR yeast 263[may fluoresce violet], RPL19A-GFP yeast 36[may fluoresce violet]
O=C(NCC(=O)N1CCOCC1)c1ccccc1	CIT2 TOR yeast inconclusive, MEP2 TOR yeast 212[may fluoresce violet]
CN1C(C(=O)Nc2ccc(OC(F)(F)F)cc2)=CC(c2ccc3c(c2)OCO3)=NS1(=O)=O	none
CCSC1(SCC)N=C(N)C2(C#N)C(c3ccccc3)NC3=C(CCC3)C12C#N (centres undefined)	CIT2 TOR yeast inconclusive, MEP2 TOR yeast 277[may fluoresce violet], RPL19A-GFP yeast 42[may fluoresce violet]
COc1ccc(C2CC(c3ccccc3O)=NN2C(=O)c2ccccc2)cc1OC (centres undefined)	none
CSc1nc2ccc(S(N)(=O)=O)cc2s1	none
COc1ccc(/C=N/NC(=O)Cn2cnc3ccccc3c2=O)cc1	CIT2 TOR yeast inconclusive, MEP2 TOR yeast 245[may fluoresce violet], RPL19A-GFP yeast 49[may fluoresce violet]
O=C(CN1C(=O)S/C(=C\c2cccc(Cl)c2)C1=O)NCCCn1ccnc1	CIT2 TOR yeast inconclusive, AGP1 TOR yeast inconclusive, MEP2 TOR yeast 707[may fluoresce violet], RPL19A-GFP yeast 50[may fluoresce violet]
COc1ccc(-c2cc(C(=O)N(C)Cc3nc4ccccc4c(=O)[nH]3)c3ccccc3n2)cc1OC	none
COc1cc(OC)cc(C(=O)NCC(=O)OCC(=O)C(C)(C)C)c1	CIT2 TOR yeast inconclusive, MEP2 TOR yeast 484[may fluoresce violet]
COc1ccc2ccccc2c1CNCCN1CCOCC1	none
O=C(Nc1nc2c(s1)CCCC2)c1cc2n(n1)C(C(F)(F)F)CC(C1CC1)N2 (centres undefined)	CIT2 TOR yeast inconclusive, MEP2 TOR yeast 182[may fluoresce violet] (no result: AGP1 TOR yeast)

Source: PubChem BioAssay
